# In PubChem BioAssay:
# Active and inactive are the calls of the source. Cut-off read from the data, not from the text of the source, unless noted: active = inhibition above about 80%; inactive = the rest.
# Experiments:
# [1] = sensitizers of A549 cells to miR-34 induction, primary screen, imaging, A549 dox-inducible miR-34, nuclei and caspase counts (AID 1347080;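 active = compounds whose cell count with miR-34 switched on is under 0.7 times the count with it off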); settings: A549 miR-34 inducible, Hoechst nuclei count, 48 h
# [2] = survival rescue of mitochondrial mutant cells in low glucose, primary screen, MELAS cybrids, Rieske KO mouse fibroblasts, CellTiter-Glo (AID 1508586;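 active = mean z-score across replicates of 1.96 or higher in either the MELAS or the Rieske mutant cell line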;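 note: z relative to plate mean and SD of compound and empty wells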)
# [3] = LFS_MB_P medulloblastoma growth inhibition, cell-based, chromothripsis tumors, cisplatin or BGB combos (AID 1671449); settings: LFS_MB_P medulloblastoma cells;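 note: cells exposed for 96 hours; 0% = vehicle DMSO and 100% = killing by high DMSO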
# [4] = HDN33 neuroblastoma growth inhibition, cell-based, chromothripsis tumors, cisplatin or BGB combos (AID 1671450); settings: HDN33 neuroblastoma cells, stronger effect = higher value;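 note: cells exposed to compound for four days; 0% = vehicle DMSO and 100% = cell killing by high DMSO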
# [5] = ICB984 medulloblastoma cell growth inhibition, synergistic combos for chromothripsis tumors, cisplatin or BGB combos (AID 1671451; call rule not given here;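 note: cells exposed for 96 hours before readout; 0% = vehicle DMSO and 100% = killing by high DMSO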); settings: ICB984 medulloblastoma cells, drug combinations, stronger effect = higher value
# [6] = LFS_MB_1R medulloblastoma cell growth inhibition, synergistic combos for chromothripsis tumors, cisplatin or BGB combos (AID 1671452); settings: LFS_MB_1R medulloblastoma cells, stronger effect = higher value;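 note: cells exposed for 96 hours before readout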
# [7] = HTB85 osteosarcoma cell growth inhibition, synergistic combos for chromothripsis tumors, BGB or cisplatin IC20 combos (AID 1671453); settings: HTB85 osteosarcoma cells, drug combinations, stronger effect = higher value;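 note: cells exposed for 96 hours before readout; 0% = vehicle DMSO and 100% = high DMSO killing control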
# [8] = CRL2098 osteosarcoma cell growth inhibition, synergistic combos for chromothripsis tumors, BGB or cisplatin IC20 combos (AID 1671454); settings: CRL2098 osteosarcoma cells, drug combinations, stronger effect = higher value;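 note: cells exposed for 96 h before readout; 0% = vehicle DMSO and 100% = killing by high DMSO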
# [9] = HD-MB03 medulloblastoma cell growth inhibition, synergistic combos for chromothripsis tumors, BGB or cisplatin IC20 combos (AID 1671455; in the data active = inhibition above about 83%;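 note: 0% = vehicle DMSO and 100% = high DMSO as cytotoxic control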); settings: HD-MB03 medulloblastoma cells, stronger effect = higher value
# [10] = UWB1.289 ovarian carcinoma cell growth inhibition, synergistic combos for chromothripsis tumors, BGB or cisplatin combos (AID 1671456); settings: UWB1.289 ovarian carcinoma cells, stronger effect = higher value;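 note: cells exposed to compound for four days; 0% = vehicle DMSO and 100% = killing by high DMSO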
# [11] = LFS_MB_2R medulloblastoma cell growth inhibition, synergistic combos for chromothripsis tumors, cisplatin combos (AID 1671457); settings: LFS_MB_2R medulloblastoma cells, stronger effect = higher value;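 note: cells exposed to compound for four days before readout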
# [12] = MDA-MB-436 breast carcinoma cell growth inhibition, synergistic combos for chromothripsis tumors, BGB or cisplatin combos (AID 1671458; call rule not given here;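 note: cells exposed for 96 hours; 0% = vehicle DMSO and 100% = killing by high DMSO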); settings: MDA-MB-436 breast carcinoma growth inhibition, drug combinations, stronger effect = higher value
# [13] = UWB1.289_BRCA1 ovarian cancer growth, cell-based, BGB or cisplatin combinations (AID 1671459); settings: UWB1.289 BRCA1 ovarian carcinoma, drug combinations, stronger effect = higher value
# [14] = human astrocyte viability loss, single and combined drugs, cytotoxicity control for chromothriptic childhood tumor combination screen, cell-based, BGB or cisplatin IC20 combos (AID 1671460); settings: Human astrocytes, drug combinations, stronger effect = higher value;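 note: cells exposed to compounds for 96 hours before viability readout; 0% = vehicle and 100% = killing control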
# [15] = growth inhibition of BT084 medulloblastoma cells, cell-based, ICGC_MB145, cisplatin and BGB IC40 combos (AID 1671461); settings: drug combinations, stronger effect = higher value;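 note: cells exposed to drugs for 96 hours; 0% = vehicle DMSO and 100% = high DMSO full killing control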
# [16] = growth inhibition of RCMB18 medulloblastoma cells, cell-based, cisplatin and BGB IC40 combos (AID 1671462); settings: stronger effect = higher value;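 note: cells exposed to compound for four days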
# [17] = growth inhibition of CRL1545 osteosarcoma cells, cell-based, cisplatin and BGB IC20 combos (AID 1671464); settings: stronger effect = higher value;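 note: cells exposed to compound for 96 hours before readout; 0% = vehicle DMSO and 100% = high DMSO killing control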
# [18] = hESC survival regulators, cell-based (AID 493140; call rule not given here;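 note: cells exposed to compounds for four days before counting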); settings: human embryonic stem cell survival screen; stronger effect = higher value
# [19] = liver-stage malaria parasite growth inhibition, primary screen, cell-based, HepG2, luciferase luminescence, HepG2 viability (AID 624349; in the data active = parasite load remaining mostly below about 12%, no sharp cut-off; inactive = mostly above about 10%;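 note: 100% = mean of DMSO negative control wells on the same plate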); settings: P. berghei liver stage in HepG2, luciferase luminescence, concentration not given here; parasite load remaining: stronger effect = lower value; viability: measured here: HepG2 viability without parasites
# [20] = stronger effect = lower value, cell number ratio, induced over uninduced
# [21] = measured here: relative caspase fold change +Dox/-Dox
# [22] = measured here: total cells with miR-34 induction, stronger effect = lower value
# [23] = measured here: total cells without miR-34 induction
# [24] = MELAS cybrid survival, CellTiter-Glo 48 h, stronger effect = higher value
# [25] = Rieske KO mouse fibroblast survival, CellTiter-Glo 72 h
# [26] = measured here: combination with BGB IC40, at 0.05 µM
# [27] = measured here: with BGB IC20 combination, at 0.5 µM
# [28] = measured here: with cisplatin IC20 combination, at 0.5 µM
# [29] = measured here: combination with cisplatin, at 0.5 µM
# [30] = measured here: combination with cisplatin, at 5 µM
smiles,measurement,setting,value
CC1OC(n2cc(F)c(=O)[nH]c2=O)C(O)C1O (stereo not drawn),fold change,[1]; [20],0.451 (active)
same,fold change,[1]; [21],2.09
same,cell count,[1]; [22],2920
same,cell count,[1]; [23],6480
same,z-score,[2]; [24],-0.306 (inactive)
same,z-score,[2]; [25],0.652
same,inhibition,"[3]; at 0.5 µM, stronger effect = higher value",-9.42% (inactive)
same,inhibition,"[3]; measured here: combination with BGB IC20, at 0.005 µM",-7.8%
same,inhibition,"[3]; measured here: combination with BGB IC40, at 0.005 µM",-40.7%
same,inhibition,[3]; [26],-29.6%
same,inhibition,"[3]; measured here: combination with cisplatin, at 0.5 µM, stronger effect = higher value",-29.8%
same,inhibition,"[3]; measured here: combination with cisplatin, at 5 µM, stronger effect = higher value",-27.3%
same,inhibition,"[4]; BGB combo, at 5 µM",-8.24%
same,inhibition,[4]; at 0.5 µM,-30.6% (inactive)
same,inhibition,"[4]; cisplatin combo, at 5 µM",-12.9%
same,inhibition,[4]; [27],-22.1%
same,inhibition,[4]; [28],-19.8%
same,inhibition,"[4]; single agent, at 5 µM",-20.3%
same,inhibition,"[5]; BGB IC20 combo, at 0.005 µM",-5.88%
same,inhibition,"[5]; BGB IC40 combo, at 0.005 µM",-26.6%
same,inhibition,"[5]; BGB IC40 combo, at 0.05 µM",-7.54%
same,inhibition,[5]; at 0.5 µM,-15.5% (inactive)
same,inhibition,"[5]; cisplatin combo, at 0.05 µM",-10.5%
same,inhibition,"[5]; cisplatin combo, at 0.5 µM",-3.76%
same,inhibition,"[5]; cisplatin combo, at 5 µM",-40.8%
same,inhibition,"[5]; measured here: 5 uM single agent, at 5 µM",-21.2%
same,inhibition,[6]; at 0.5 µM,-23.1% (inactive)
same,inhibition,[6]; [26],-35.1%
same,inhibition,[6]; [29],-21.6%
same,inhibition,[6]; [30],-58.4%
same,inhibition,[7]; at 0.5 µM,-23.8% (inactive)
same,inhibition,"[7]; measured here: with BGB IC20, at 0.5 µM",-38.6%
same,inhibition,"[7]; measured here: with BGB IC20, at 5 µM",-31%
same,inhibition,"[7]; measured here: with cisplatin IC20, at 0.5 µM",-26.6%
same,inhibition,"[7]; measured here: with cisplatin IC20, at 5 µM",-40.3%
same,inhibition,"[7]; single agent, at 5 µM",-22%
same,inhibition,[8]; at 0.5 µM,-5.43% (inactive)
same,inhibition,"[8]; measured here: combination with BGB at IC20, at 0.5 µM",-21.1%
same,inhibition,"[8]; measured here: combination with cisplatin at IC20, at 0.5 µM",-73.9%
same,inhibition,[9]; at 0.5 µM,-15.3% (inactive)
same,inhibition,"[9]; measured here: combo with BGB at IC20, at 0.5 µM",-17.8%
same,inhibition,"[9]; measured here: combo with cisplatin at IC20, at 0.5 µM",-10.3%
same,inhibition,[10]; at 0.5 µM,-6.51% (inactive)
same,inhibition,"[10]; measured here: inhibition with BGB combination, at 0.05 µM",-35.5%
same,inhibition,"[10]; measured here: inhibition with cisplatin combination, at 0.05 µM",-17.5%
same,inhibition,[11]; at 0.5 µM,-17.7% (inactive)
same,inhibition,[11]; [29],-12.9%
same,inhibition,[11]; [30],-95.4%
same,inhibition,[12]; at 0.5 µM,-32.6% (inactive)
same,inhibition,"[12]; measured here: BGB combination, at 0.5 µM",-38.6%
same,inhibition,"[12]; measured here: BGB combination, at 5 µM",-19.2%
same,inhibition,"[12]; measured here: cisplatin combination, at 0.5 µM",-54.4%
same,inhibition,"[12]; measured here: cisplatin combination, at 5 µM",12%
same,inhibition,"[13]; BGB combination, concentration series, at 5 µM",-3.82%
same,inhibition,[13]; at 0.5 µM,-19.6% (inactive)
same,inhibition,"[13]; cisplatin combination, concentration series, at 5 µM",4%
same,inhibition,[14]; at 0.5 µM,-18.2% (inactive)
same,inhibition,"[14]; measured here: combo with BGB IC20, at 0.5 µM",-17.6%
same,inhibition,"[14]; measured here: combo with cisplatin IC20, at 0.5 µM",-13.1%
same,inhibition,[15]; at 0.5 µM,-33.9% (inactive)
same,inhibition,"[15]; cisplatin combination, at 0.5 µM",-18.2%
same,inhibition,"[15]; cisplatin combination, at 5 µM",3.57%
same,inhibition,"[15]; measured here: BGB IC40 combination 0.05 uM, at 0.05 µM",-9.17%
same,inhibition,"[15]; single agent, at 5 µM",-31.7%
same,inhibition,[16]; at 0.5 µM,-20.6% (inactive)
same,inhibition,"[16]; cisplatin combo, at 5 µM",-44.8%
same,inhibition,"[16]; measured here: BGB IC40 combination, at 0.05 µM",-8.2%
same,inhibition,[16]; [29],-22.5%
same,inhibition,"[16]; single agent, at 5 µM",-11.4%
same,inhibition,[17]; at 0.5 µM,-45.1% (inactive)
same,inhibition,[17]; [27],-21.9%
same,inhibition,[17]; [28],-60.2%
same,inhibition,"[17]; single agent, at 0.05 µM",-41.1%
same,inhibition,"[17]; single agent, at 5 µM",-1.1%
CCCC1C(=O)N2C(N(C)C)=Nc3ccc(C)cc3N2C1=O (stereo not drawn),survival,[18],9.17 (inactive)
same,parasite load remaining,[19],172% (inactive)
same,viability,[19],71.8%
same,fold change,[1]; [20],0.881 (inactive)
same,fold change,[1]; [21],0.721
same,cell count,[1]; [22],8830
same,cell count,[1]; [23],10000
same,z-score,[2]; [24],0.00688 (inactive)
same,z-score,[2]; [25],-0.91
